D1 agonist – human D1 receptor agonism | HEK293 T-REx D1 cells, calcium flux, agonist mode | activation, % at 2 µM | 1% of 360,000 active
Target sequence (P21728 whole entry, looked up): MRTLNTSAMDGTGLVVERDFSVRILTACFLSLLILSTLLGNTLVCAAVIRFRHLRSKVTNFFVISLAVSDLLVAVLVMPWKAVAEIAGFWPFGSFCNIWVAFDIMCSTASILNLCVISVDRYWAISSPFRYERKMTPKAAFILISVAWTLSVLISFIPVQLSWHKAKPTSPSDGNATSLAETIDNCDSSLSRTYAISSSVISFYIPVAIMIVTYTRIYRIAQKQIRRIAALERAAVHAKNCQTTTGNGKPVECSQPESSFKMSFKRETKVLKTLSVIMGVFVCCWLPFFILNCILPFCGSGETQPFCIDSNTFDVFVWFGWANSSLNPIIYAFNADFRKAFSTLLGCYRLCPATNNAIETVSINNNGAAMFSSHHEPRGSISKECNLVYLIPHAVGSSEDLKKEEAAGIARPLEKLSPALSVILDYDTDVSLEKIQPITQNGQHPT
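Agonism was scored from calcium flux recorded over 180 s (1 read/s) after pintool compound addition, following a 10-cycle baseline. Cells were inducible force-coupled HEK293 TREx D1, plated overnight at 30 C and loaded with no-wash calcium dye.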
D1 antagonist – blocks dopamine activation of the human D1 receptor | activity change, negative = inhibition, % at 10 µM | AID 504652 | HEK293 TREx D1 cells, calcium flux, dopamine EC80; active compounds read low | 3.2% of 360,000 active | P21728; in the data active = activity change below about -30%
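Calcium flux readout: force-coupled, inducible Hek293 Trex D1 line, cells induced overnight at 30 C with tetracycline, dye-loaded 30–90 min at RT. Antagonism scored against EC80 dopamine challenge given 180 s after compound.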
TRHR agonist – TRH receptor (human) agonism; P34981; TRHR cells, calcium flux fluo-8, FDSS agonist mode; activation, % at 2 µM; 0.18% of 360,000 active
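Agonist-mode FDSS calcium read (Ex 480/Em 530, 1 s cycles) in 1536-well TRHR cells with fluo-8 dye, after 10-cycle baseline and 23 nL compound addition; TRH at EC20 (10 nM final) added afterwards for the enhancer phase.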
TRHR PAM – allosteric enhancers of human TRH receptor | P34981 | TRHR cells, fluo-8 calcium fluorescence, EC20 TRH enhancement | enhancement, % at 2 µM | 0.66% of 360,000 active; in the data active = enhancement above about 30%
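TRHR-expressing cells loaded with fluo-8 calcium dye were read kinetically (ex 480/em 530) during compound addition, then stimulated with an EC20 of TRH (10 nM final). Enhancement of the Gq-mediated intracellular calcium response was scored.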
D1 PAM – human D1 dopamine receptor positive modulation; P21728; HEK293 TREx D1 cells, calcium flux, dopamine EC20 potentiation; potentiation, % at 10 µM; 0.036% of 360,000 active; in the data active = potentiation above about 30%
Of the large screens only hits and unclear results are named; the others gave an inactive call. This is a sample that favours compounds with a hit; in the whole collection about 4.7% have one here. Rule as the data show it, unless noted: active = activation above about 30%; inactive = the rest.

COc1ccc(Cl)cc1NC(=O)CN1CCCCCC1	none
Cc1nc(C)c(C(=O)NCc2ccc(Cl)cc2)o1	D1 antagonist -61.5
Cc1ccccc1OCCn1c(=N)n(C(C)C)c2ccccc21	D1 agonist 43
CC(C)Sc1oc(-c2ccco2)nc1S(=O)(=O)c1ccccc1	D1 antagonist -48
COc1cccc(-c2c(C(=O)N/N=C/c3ccncc3)nnn2-c2nonc2N)c1	none
CC(CNC(=O)Cc1ccc(NC(=O)N2CCSc3ncccc32)cc1)c1ccccc1 (configuration not stated)	none
CC(=O)NS(=O)(=O)c1cccnc1Nc1cccc(Cl)c1C	D1 antagonist -33.5
Cn1c(-c2ccc(=O)[nH]c2)nc2ccccc21	none
COc1ccc(C2NC(=O)c3ccccc3N2)cc1OC (configuration not stated)	none
CC(=O)N1c2ccccc2C2(C)C(C1(C)C)C2(Cl)Cl (configuration not stated)	D1 agonist 207
S=C(NCc1ccc(Cl)cc1)Nc1ccccc1	none
CC(=O)c1ccc(S(=O)(=O)N(C)CC(=O)N2CCCCCC2)cc1	none
COc1ccc(C(C)NC(=O)c2ccccc2)cc1 (configuration not stated)	none
Cc1ccc(/C=N/NC(=O)CNC(=O)c2cccc([N+](=O)[O-])c2C)o1	none
CCCCC(=O)NC(NC(=S)N1CCOCC1)C(Cl)(Cl)Cl (configuration not stated)	D1 antagonist -34
CCCn1c(SC(C)C(=O)NCC2CCCO2)nc2sc(CC)cc2c1=O (configuration not stated)	none
O=C(NCc1ccccc1)c1nc(S(=O)(=O)Cc2ccccc2)ncc1Cl	D1 antagonist -41.1
COc1ccc2c(c1)c1c(c(=O)n(Cc3ccccc3)c(=O)n1Cc1cccc(Cl)c1)n2C	none
CSc1ccc(CCNC(=O)C2CCN(c3nc4ccccc4nc3C(F)(F)F)CC2)cc1	none
NC(=O)CSc1nnc(-c2ccc([N+](=O)[O-])cc2)o1	none
CSc1cccc(N2C(=O)C3CCCN3C2=S)c1 (configuration not stated)	none
O=C(OCC(=O)N1CCCC1)c1ccc(S(=O)(=O)N2CCOCC2)cc1	none
Cc1ccccc1-c1cc(C(=O)NCc2ccco2)n(CC2CC(c3cccnc3)=NO2)n1 (configuration not stated)	none (no result: D1 antagonist)
Cc1ccc(Nc2nc(-c3ccc(F)cc3)cs2)nc1	D1 antagonist -37
COc1ccc(S(=O)(=O)c2c(Nc3ccc(C)cc3)sc(C(=O)c3ccc4c(c3)OCO4)c2N)cc1	D1 agonist 78, D1 antagonist -38
C=CCn1c(-c2cccs2)nc2ccccc21	D1 antagonist -52
CC(=O)N1CCC(O)(c2cccc(C(F)(F)F)c2)CC1	none
COc1ccc(CCNC(=O)CCc2c(C)c3cc4c(C)coc4cc3oc2=O)cc1	D1 antagonist -51
Cc1c(C(=O)N2CCN(S(C)(=O)=O)CC2)oc2ccccc12	none
Cc1ccc(S(=O)(=O)c2cnc(SCC(=O)Nc3cccc(Cl)c3)nc2N)cc1C	none
CC(C)c1ccc(/C=C2\Oc3c(ccc(O)c3CN3CCN(C)CC3)C2=O)cc1	D1 agonist 68.3
Cc1cnc(C(=O)Nc2ccc(C(C)C)cc2)cn1	D1 antagonist -31
Cc1cccc(-c2nnc(NC(=O)c3ccc(Cl)cc3)o2)c1	D1 agonist 57.0
CCC1CN(C(=O)N2CCC(C(=O)NCc3ccccc3C)CC2)c2ccccc2O1 (configuration not stated)	none
Cc1cc(C)c2c(n1)SCCN2C(=O)Nc1ccc(C(=O)Nc2cc(Cl)ccc2C)cc1	D1 antagonist -32.7
O=C(c1ccc(COc2ccccc2Br)cc1)N1CCCCCC1	D1 antagonist -36.7
COc1cccc2sc(N(CCCN(C)C)C(=O)c3sc4ccccc4c3Cl)nc12	D1 antagonist -73
CCCCn1c(CNC(=O)CCC)nc2ccccc21	D1 antagonist -34
CCN1CCN(c2nc3ccccn3c(=O)c2/C=C(\C#N)S(=O)(=O)c2ccccc2)CC1	D1 antagonist -65.7
CN1CCN(C(=O)c2ccc3c(c2)N(C)C(=O)/C(=C/c2cccc(Cl)c2)S3)CC1	D1 antagonist -37.5
CN(CC(=O)Nc1ccc(N2CCOCC2)cc1)C(=O)CCCOc1ccc(Cl)cc1Cl	TRHR PAM 40.4
CN1CCN(C(=O)/C(=C/c2cn(S(=O)(=O)N(C)C)c3ccccc23)NC(=O)c2ccccc2F)CC1	none
COc1ccc(N(Cc2ccccc2)S(=O)(=O)c2ccc(C)cc2)cc1	D1 antagonist -30
CCC(Oc1ccccc1OC)C(=O)Nc1ccc2c(c1)OCO2 (configuration not stated)	none
Cc1[nH]nc2c1C(c1ccc(-c3ccc(Cl)cc3)o1)C(C#N)=C(N)O2 (configuration not stated)	TRHR PAM 31
CCOc1ccc(-c2cc(NC(=O)c3c(F)cccc3F)c(C(=O)OC)s2)cc1	none
Cc1cccnc1N(C(=O)Nc1cccc(Cl)c1)C1=NCC(C)(C)S1	D1 antagonist -31
Cc1cccc(Cc2ccc(Cl)nn2)c1	D1 antagonist -38
CCOc1ccc(/C=N/NC(=O)c2nnn(-c3nonc3N)c2-c2cccs2)cc1	D1 agonist 165
CC(C)c1nc2oc3ccccc3c(=O)c2c(=O)n1-c1ccccc1	D1 agonist 54
O=C(Nc1ccc(-c2nc3ccccc3[nH]2)cc1)c1ccco1	D1 antagonist -46
Cc1ccccc1OCC(=O)Nc1ccc2nc(SCC(=O)N(C)c3ccccc3)sc2c1	none
Cc1ccc2c(c1C)NC(=O)CC2c1ccc(Cl)cc1Cl (configuration not stated)	none
COc1ccccc1NC(=O)c1ccc(COc2ccc(C)c(C)c2)o1	none
COc1ccc(-c2nc3c(c(SCC(=O)N4CCCCC4)n2)Cc2cc(C)ccc2O3)cc1	none
O=S(=O)(c1ccc2c(c1)OCCO2)N1CCN(S(=O)(=O)c2ccccc2F)CC1	none
Cc1ccc(CCNC(=O)C2CC(c3cc(C(F)(F)F)cc(C(F)(F)F)c3)=NO2)cc1 (configuration not stated)	none
Cc1ccc(CCC(=O)Nc2ccc(CC(=O)O)cc2)o1	none
Cc1ccc(C(=O)/C=C/c2cn(CC(O)CN3CCOCC3)c3ccccc23)cc1 (configuration not stated)	none
Cc1c(Cl)cccc1-c1ccc(CNCCSc2nnnn2-c2ccccc2)o1	none
COc1ccc(NS(=O)(=O)c2cc(-c3onc(C)c3C)ccc2C)c(OC)c1	none
N#Cc1cccc(NC(=O)COC(=O)Cn2nc(-c3ccccc3)oc2=O)c1	D1 antagonist -85 (no result: D1 PAM)
C=CCn1c(N)c(C(=O)Nc2ccccc2)c2nc3ccccc3nc21	D1 antagonist -35.9
COc1cc(C)ccc1OCCCOc1ccccc1Cl	none
CC1Oc2ccccc2N(CC(=O)NCCN2CCOCC2)C1=O (configuration not stated)	D1 antagonist -67.4
Cn1nc(C(=O)NCc2cccs2)c2ccccc2c1=O	D1 antagonist -41

Screening results from PubChem.
